The text below walks through data of PubChem BioAssay (NCATS).

Molecules are shown by their SMILES. “And” between values parts separate entries of the source, which are not always exact repeats. Identical values can stand only once. Records with an inconclusive call do not appear. Entries that show only a call come without a potency. The source made the active and inactive calls. Unless noted, calls follow the shape of the dose curve; as a rule, active = well fitted curve in the direction sought with a large enough effect; inconclusive = small, poorly fitted or top-dose-only effect, or another doubt; inactive = no such curve, though single readings can be large; an effect the other way counts as inactive or inconclusive.

Test [1] deals with Calcium and integrin-binding protein 1 (Homo sapiens) (UniProt Q99828). Description: Primary qHTS for Identification of Calcium Integrin Binding Protein 1 (CIB1) Competitor (AID 1508620).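 Also: GST tagged CIB1 binding a fluorescein labelled alphaIIb integrin peptide tracer; top concentration of the series differs between compounds.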 In short, it runs like this:
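CIB1-GST (1 uM final) and compound incubated 15 min at room temperature before adding FITC-alphaIIb peptide tracer (100 nM final). Competition for binding read by fluorescence polarization (ex 480, em 540) after another 15 min at room temperature.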
In general terms: In qHTS, concentration-response curves come from the screen itself.

A short description of test [2]: Primary qHTS for small molecule stabilizers of the endoplasmic reticulum resident proteome: Secreted ER Calcium Modulated Protein (SERCaMP) assay (AID 1508630). In short, it runs like this:
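The SH-SY5Y reporter protocol was run at 3 concentrations up to 38.3 uM (primary) or 11 concentrations (follow-up): 16 h compound, 100 nM thapsigargin for 4 h, then extracellular luciferase luminescence.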

The nature of test [3]: Primary qHTS for inhibitors of nuclear receptor binding SET domain protein 2 (NSD2) in an RCH-ACV wild type WT cells (2C) (AID 1645877). Also: nearly all actives have a fitted effect of over 70% in size. Also: potency is read from the fitted curve at half-maximal effect.
Test [4] deals with Catechol O-methyltransferase (Homo sapiens) (UniProt P21964). Description: Confirmatory Screen for Target Class Profiling of Small Molecule Inhibitors of Methyltransferases (AID 1745852). The settings on record: MTase-Glo luminescence, SAH detection, recombinant enzyme; measured here: COMT max response; stronger effect = lower value.
For test [5], the target named is Guanidinoacetate N-methyltransferase (Homo sapiens) (UniProt Q14353). The test is described as above. The settings on record: activity change, negative = inhibition: at 57.3 µM (top of the series).
Test [6] addresses Nicotinamide N-methyltransferase (Homo sapiens) (UniProt P40261). The description is as above. The settings on record: MTase-Glo luminescence, SAH detection, recombinant enzyme; measured here: NNMT max response; stronger effect = lower value.
The nature of test [7]: Primary qHTS for inhibitors of nuclear receptor binding SET domain protein 2 (NSD2) in an isogenic RCH-ACV NSD2 p.E1099K mutant (9B) (AID 1645876). Also: nearly all actives have a fitted effect of over 70% in size. Also: potency is read from the fitted curve at half-maximal effect.
Test [8] deals with Cytochrome P450 2D6 (Homo sapiens) (UniProt P10635). Description: Cytochrome P450 family 2 subfamily D member 6 (CYP2D6) small molecule antagonists: luciferase biochemical (cell-free) qHTS assay (AID 1645840; active = well fitted curve in the direction sought with a large enough effect in the repeat runs; an effect the other way counts as inactive or inconclusive; also: nearly all actives have a fitted effect of over 55% in size). In short, it runs like this: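 P450-Glo CYP2D6 system: proluciferin substrate converted by enzyme to luciferin, read by luminescence proportional to activity. Enzyme-substrate mix with compound 10 min at room temperature, then NADPH regeneration 1 h before detection reagent.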

Test [9] deals with Cytochrome P450 2C9 (Homo sapiens) (UniProt P11712). Description: Cytochrome P450 family 2 subfamily C member 9 (CYP2C9) small molecule antagonists: luciferase biochemical (cell-free) qHTS assay (AID 1645842; active = well fitted curve in the direction sought with a large enough effect in the repeat runs; an effect the other way counts as inactive or inconclusive; also: potency is read from the fitted curve at half-maximal effect; nearly all actives have a fitted effect of over 55% in size). Summed up:
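P450-Glo CYP2C9 system: proluciferin substrate with enzyme in mix containing 0.4% BSA, 10 min at room temperature, then NADPH regeneration solution added and incubated 1 h at 37C. Detection reagent stopped reaction; luminescence read after 20 min as RLU.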

Chain of Calcium and integrin-binding protein 1 (Homo sapiens) (Q99828 whole entry, looked up): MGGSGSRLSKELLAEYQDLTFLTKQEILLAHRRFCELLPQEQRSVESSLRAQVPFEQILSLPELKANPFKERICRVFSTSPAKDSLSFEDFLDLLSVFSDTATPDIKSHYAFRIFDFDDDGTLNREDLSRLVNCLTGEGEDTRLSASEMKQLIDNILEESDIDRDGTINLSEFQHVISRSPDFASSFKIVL
Chain of Nicotinamide N-methyltransferase (Homo sapiens) (P40261 whole entry, looked up, the tested form may be a part): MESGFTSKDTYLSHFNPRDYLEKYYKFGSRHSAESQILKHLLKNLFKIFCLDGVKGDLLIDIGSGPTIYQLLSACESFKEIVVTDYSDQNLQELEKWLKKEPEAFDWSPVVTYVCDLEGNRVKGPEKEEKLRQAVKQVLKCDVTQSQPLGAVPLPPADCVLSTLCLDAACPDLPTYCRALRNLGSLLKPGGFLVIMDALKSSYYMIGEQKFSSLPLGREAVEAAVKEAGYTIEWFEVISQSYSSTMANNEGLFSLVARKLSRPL
Chain of Catechol O-methyltransferase (Homo sapiens) (P21964 whole entry, looked up): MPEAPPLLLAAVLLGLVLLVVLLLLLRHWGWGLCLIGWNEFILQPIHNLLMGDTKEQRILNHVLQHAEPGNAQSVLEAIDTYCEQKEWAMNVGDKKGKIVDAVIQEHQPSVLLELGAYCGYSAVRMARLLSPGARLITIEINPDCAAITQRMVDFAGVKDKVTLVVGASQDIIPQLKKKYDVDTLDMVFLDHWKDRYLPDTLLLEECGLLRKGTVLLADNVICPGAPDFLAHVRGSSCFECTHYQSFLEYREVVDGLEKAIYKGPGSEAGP
Chain of Cytochrome P450 2D6 (Homo sapiens) (P10635 whole entry, looked up): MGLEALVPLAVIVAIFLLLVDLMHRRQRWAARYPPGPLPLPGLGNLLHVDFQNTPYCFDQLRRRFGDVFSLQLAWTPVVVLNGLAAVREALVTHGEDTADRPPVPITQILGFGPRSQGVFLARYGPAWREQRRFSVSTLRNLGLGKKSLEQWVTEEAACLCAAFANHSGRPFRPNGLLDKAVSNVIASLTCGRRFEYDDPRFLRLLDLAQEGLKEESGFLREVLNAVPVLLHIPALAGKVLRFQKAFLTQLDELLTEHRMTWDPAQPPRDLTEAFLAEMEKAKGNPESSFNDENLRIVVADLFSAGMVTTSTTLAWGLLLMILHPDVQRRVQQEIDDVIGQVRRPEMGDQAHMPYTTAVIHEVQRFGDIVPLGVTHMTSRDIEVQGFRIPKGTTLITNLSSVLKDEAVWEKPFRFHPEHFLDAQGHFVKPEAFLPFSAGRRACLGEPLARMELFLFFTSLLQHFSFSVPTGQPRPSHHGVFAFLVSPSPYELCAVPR
Chain of Cytochrome P450 2C9 (Homo sapiens) (P11712 whole entry, looked up): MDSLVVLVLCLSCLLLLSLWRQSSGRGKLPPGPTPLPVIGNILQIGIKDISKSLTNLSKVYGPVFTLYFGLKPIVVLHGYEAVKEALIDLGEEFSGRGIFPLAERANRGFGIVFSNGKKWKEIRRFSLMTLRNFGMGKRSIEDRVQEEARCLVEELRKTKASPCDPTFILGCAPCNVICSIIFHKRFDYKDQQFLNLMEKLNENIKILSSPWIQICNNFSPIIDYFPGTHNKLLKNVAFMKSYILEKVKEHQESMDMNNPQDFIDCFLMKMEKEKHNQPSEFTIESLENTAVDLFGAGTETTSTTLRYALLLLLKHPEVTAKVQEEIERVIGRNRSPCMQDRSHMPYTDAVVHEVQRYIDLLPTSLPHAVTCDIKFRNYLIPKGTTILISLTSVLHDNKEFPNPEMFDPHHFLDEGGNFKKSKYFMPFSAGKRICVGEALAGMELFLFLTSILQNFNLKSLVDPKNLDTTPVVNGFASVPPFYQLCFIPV

Turning to `c1cc(CN2CCCNCCNCCCNCC2)ccc1CN1CCCNCCNCCCNCC1`, the Potency result in test [1] and in test [3] was “inactive” each time. In test [2], the outcome was “inactive”.

In the case of `Cn1cc(-c2cnn3c(N)c(Br)c([C@H]4CCCNC4)nc23)cn1`, the Potency entry in test [1] was “inactive”. The outcome in [2] was “inactive”. The activity is -1.78% in [4] and -6.14% in [6]. The activity change, negative = inhibition in test [5] came to 2.57%.

On to `CCN(CC)Cc1ccc2cc(COC(=O)Nc3ccc(C(=O)NO)cc3)ccc2c1`, for which the Potency entry in [1] was “inactive”. In addition, the outcome in test [2] is “inactive”. Moreover, the Potency was 290 nM (active) and 742 nM (active) in test [7]; 230 nM (active) and 525 nM (active) in test [3]. Besides, the activity in test [4] is 0%; in test [6] it was -7.87%. Also, the activity change, negative = inhibition in test [5] was -6.61%.

`CN(C)c1ccc(C(=O)NCCCCCCC(=O)NO)cc1`: the Potency result in test [1] was “inactive”. Besides, the outcome in test [2] is “inactive”. For the same compound, the Potency was 525 nM (active) in [7] and 934 nM (active) in test [3].

Take `CCN(CC)CCCCNc1ncc2c(n1)N(C)C(=O)N(c1c(Cl)c(OC)cc(OC)c1Cl)C2`: in test [1], the Potency result is “inactive”. Also, in test [2], the outcome is “inactive”. Further, the Potency is 14800 nM (active) in test [7] and 13200 nM (active) in test [3].

For the compound `CC1(C)CC(O)CC(C)(C)N1[O]`, in [2], the outcome was “inactive”.

With `CC(C)(C)c1nc2c3cc[nH]c(=O)c3c3cc(F)ccc3c2[nH]1`, in test [1], the Potency entry is “inactive”. For the same compound, the outcome in test [2] is “inactive”. The Potency is 662 nM (active) in test [7] and 468 nM (active) in test [3].

Consider `COc1ccc(CCC(=O)c2c(O)cc(O[C@@H]3O[C@H](CO)[C@@H](O)[C@H](O)[C@@H]3O[C@@H]3O[C@@H](C)[C@H](O)[C@@H](O)[C@@H]3O)cc2O)cc1O`, for which, in test [2], the outcome was “inactive”.

Take `C[C@]12CC[C@@H]3c4ccc(O)cc4CC[C@H]3[C@H]1CC[C@H]2O`: in [2], the outcome was “inactive”.

Turning to `COc1cc([C@@H]2c3cc4c(cc3[C@H](O)[C@H]3COC(=O)[C@@H]23)OCO4)cc(OC)c1OC`, the Potency result in test [1] was “inactive”. Also, in test [2], the outcome is “inactive”. In addition, the Potency in test [7] is 662 nM (active); in test [3], 417 nM (active).

Take `CNC(=O)Nc1ccc(-c2nc(N3CC4CCC(C3)O4)c3cnn(C4CCC5(CC4)OCCO5)c3n2)cc1`: the Potency entry in test [1] was “inactive”. The Potency in test [7] was 74.2 nM (active); in test [3], 118 nM (active).

Turning to `CCNC(=O)c1cc2c(-c3cc(OCCN4CCCC4)c(Cl)cc3Cl)nc(N)nc2s1`, the Potency result in [1] is “inactive”. Besides, the outcome in [2] is “inactive”. Moreover, the Potency in test [7] and in test [3] was 512 nM (active) each time.

For `N#CNC(=NCCCCCCOc1ccc(Cl)cc1)Nc1ccncc1`, the Potency entry in test [1] is “inactive”. The outcome in test [2] was “inactive”. Also, the Potency in test [7] is 4.7 nM (active); in [3] it was 9.3 nM (active).

Consider `CCC[C@H]1C[C@H](C(=O)N[C@@H]([C@@H]2O[C@@H](SC)[C@@H](O)[C@@H](O)[C@@H]2O)[C@H](C)Cl)N(C)C1`, for which the Potency entry in test [1], in [7] and in [3] was “inactive” throughout. For the same compound, the outcome in test [2] was “inactive”.

As for `CCNC(=O)Nc1ccc(-c2nc3c(c(N4CCOC[C@H]4C)n2)CCN(C2COC2)C3)cc1`, the Potency entry in test [1] was “inactive”. Besides, in test [2], the outcome is “inactive”. For the same compound, the Potency in [7] is 731 nM (active); in test [3], 1300 nM (active).

For the compound `Oc1cc2c(cc1O)C1c3ccc(O)c(O)c3OCC1(O)C2` (stereo unspecified), the Potency entry in test [1] and in test [8] was “inactive” throughout. In addition, the Potency in [9] was 21.3 µM (active).

As for `CCCCCCCCc1ccc(CCC(N)(CO)CO)cc1`, the Potency result in [1] is “inactive”. Further, the outcome in test [2] was “inactive”. The Potency in test [7] and in test [3] was 8330 nM (active) in each case.

Regarding `COc1cccc2c1C(=O)c1c(O)c3c(c(O)c1C2=O)C[C@@](O)(C(=O)CO)C[C@H]3O[C@H]1C[C@H](N)[C@H](O)[C@H](C)O1`, the outcome in [2] was “inactive”.

In the case of `CC(=O)O[C@]1(C(C)=O)CC[C@H]2[C@@H]3C=C(C)C4=CC(=O)CC[C@]4(C)[C@@H]3CC[C@@]21C`, the outcome in test [2] was “inactive”.

Regarding `C[C@@H](Cc1cc2c(c(C(N)=O)c1)N(CCCO)CC2)NCCOc1ccccc1OCC(F)(F)F`, the Potency result in [1], in test [7] and in test [3] was “inactive” throughout. For the same compound, the outcome in [2] was “inactive”.
